AC50 and outcome data for 29 compounds are collected here from PubChem BioAssay (EPA / NIEHS).

The AC50 is the concentration at which the activity in the assay is half-maximal.

Inconclusive results are not listed. Calls of active or inactive are those of the source. Rule for the calls: active = hit-call score of the fitted dose curve at least 0.9, where 1 is the maximum; inconclusive = response in the unintended direction; inactive = score below 0.9.

Sequence of Retinoic acid receptor RXR-alpha (Homo sapiens) (P19793 whole entry, looked up, the tested form may be a part): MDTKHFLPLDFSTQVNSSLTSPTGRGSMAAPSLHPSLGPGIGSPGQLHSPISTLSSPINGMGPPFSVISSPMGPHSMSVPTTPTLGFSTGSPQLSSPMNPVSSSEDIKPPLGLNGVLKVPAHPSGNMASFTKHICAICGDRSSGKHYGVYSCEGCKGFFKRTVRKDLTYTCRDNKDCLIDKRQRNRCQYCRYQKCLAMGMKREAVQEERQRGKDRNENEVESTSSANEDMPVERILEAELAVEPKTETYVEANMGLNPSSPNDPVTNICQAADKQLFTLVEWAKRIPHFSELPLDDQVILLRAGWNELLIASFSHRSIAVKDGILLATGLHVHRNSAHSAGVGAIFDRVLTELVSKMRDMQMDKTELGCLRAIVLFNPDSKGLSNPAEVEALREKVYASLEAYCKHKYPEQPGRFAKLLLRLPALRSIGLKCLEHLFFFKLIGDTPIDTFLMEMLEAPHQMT
Sequence of human Thyroid Receptor alpha (THRa1), THRA (gene 7067) (P10827 whole entry, looked up, the tested form may be a part): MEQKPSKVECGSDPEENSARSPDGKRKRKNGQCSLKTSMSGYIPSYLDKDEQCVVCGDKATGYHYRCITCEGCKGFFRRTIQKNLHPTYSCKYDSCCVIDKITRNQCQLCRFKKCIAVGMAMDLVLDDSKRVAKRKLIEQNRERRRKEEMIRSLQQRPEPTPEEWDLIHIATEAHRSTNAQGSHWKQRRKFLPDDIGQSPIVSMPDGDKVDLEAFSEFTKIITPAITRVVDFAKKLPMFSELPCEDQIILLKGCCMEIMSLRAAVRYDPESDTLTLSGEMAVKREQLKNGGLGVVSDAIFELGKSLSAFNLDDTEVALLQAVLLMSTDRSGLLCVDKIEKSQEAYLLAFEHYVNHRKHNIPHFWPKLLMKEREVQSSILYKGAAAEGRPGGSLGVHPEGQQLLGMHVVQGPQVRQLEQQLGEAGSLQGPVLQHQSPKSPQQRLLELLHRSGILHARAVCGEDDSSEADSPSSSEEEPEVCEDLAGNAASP
Sequence of human Retinoid X Receptor beta (RXRb), RXRB (gene 6257) (P28702 whole entry, looked up, the tested form may be a part): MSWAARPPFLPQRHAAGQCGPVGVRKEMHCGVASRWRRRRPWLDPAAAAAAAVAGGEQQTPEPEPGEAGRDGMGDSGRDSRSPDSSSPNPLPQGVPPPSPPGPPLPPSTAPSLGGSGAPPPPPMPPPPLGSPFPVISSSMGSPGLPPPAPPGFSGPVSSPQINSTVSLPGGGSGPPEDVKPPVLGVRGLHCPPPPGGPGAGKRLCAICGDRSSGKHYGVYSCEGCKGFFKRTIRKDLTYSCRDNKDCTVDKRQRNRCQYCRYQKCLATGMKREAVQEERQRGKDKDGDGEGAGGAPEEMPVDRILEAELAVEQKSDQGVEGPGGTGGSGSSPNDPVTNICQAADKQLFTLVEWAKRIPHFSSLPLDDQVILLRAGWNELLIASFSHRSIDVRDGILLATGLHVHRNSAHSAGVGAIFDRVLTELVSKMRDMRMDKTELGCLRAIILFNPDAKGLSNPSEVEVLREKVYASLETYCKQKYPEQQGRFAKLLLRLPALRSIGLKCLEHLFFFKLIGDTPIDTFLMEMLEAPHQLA

One assay has as its target Retinoic acid receptor RXR-alpha (Homo sapiens) (UniProt P19793). Kind of assay: ATG_RXRa_TRANS: Attagene TRANS-FACTORIAL HepG2 Assay for human Retinoid X Receptor alpha (RXRa) (AID 2283012). The method in brief:
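Transient transfection of human HepG2 with multiple GAL4-UAS reporter constructs; 24 h compound exposure; total RNA isolated, reverse-transcribed, PCR-amplified, 6-FAM labelled, HpaI-cut, resolved by capillary electrophoresis. Positive-direction fit versus DMSO.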
For `CN(C)C(=O)NC1(c2ccccc2)CCN(CCC[C@]2(c3ccc(Cl)c(Cl)c3)CCCN(C(=O)c3ccccc3)C2)CC1`, the concentration at half-maximal activity (AC50) was 3.94 µM (active).
For the compound `CCCCOC(=O)CCCCC(=O)OCCCC`, the compound was classed as inactive.
With `C=CCCCCCCCCCCCC`, the compound was called inactive.
As for `Nc1nc(Cl)nc2c1ncn2[C@H]1C[C@H](O)[C@@H](CO)O1`, the compound was called inactive.
For the compound `Cc1ccc(C(C)(C)C)c(O)c1`, the compound was classed as inactive.
For `Oc1ccccc1O`, the compound was classed as inactive.
Take `CCCCC(CC)COC(=O)CCCCCCCC(=O)OCC(CC)CCCC` (stereo unspecified): the compound was called inactive.
In the case of `CC(=O)[C@@]1(O)CC[C@H]2[C@@H]3CCC4=CC(=O)CC[C@]4(C)[C@H]3CC[C@@]21C`, the call was inactive.
As to `CCCCCCCCCCCCCCOS(=O)(=O)O`, the call was inactive.
Turning to `O=C(O)c1cccnc1`, the call was inactive.
For the compound `Nc1nc(=S)c2[nH]cnc2[nH]1`, the call was inactive.
For the compound `CCN(CC)CCOc1ccc(C(=C(Cl)c2ccccc2)c2ccccc2)cc1`, the compound was classed as inactive.
Same read-out and setting: the value for `CCCCc1nc2cccnc2n1Cc1ccc(-c2ccccc2-c2nnn[nH]2)cc1` was “inactive”; that for `CC(C)c1cccc(C(C)C)c1` was “inactive”; that for `O=C1O[C@H]([C@H](O)CO)C(O)=C1O` was “inactive”.
Still for that read-out and setting: as for `O=[Si]=O`, the entry is “inactive”.
On to `CC(=O)O`, for which the compound was classed as inactive.
As to `CS(=O)(=O)c1ccc([C@@H](C[C@H]2CCC(=O)C2)C(=O)Nc2cnccn2)cc1Cl`, the result was inactive.
Regarding `CC(C)(O)c1ccc(CNC(=O)c2cccnc2Oc2ccc(F)cc2)cc1`, the compound was called inactive.
Still for that read-out and setting: the value for `O=NO` was “inactive”.
In the case of `CC(=O)O[C@]1(C(C)=O)CC[C@H]2[C@@H]3C=C(Cl)C4=CC(=O)[C@@H]5C[C@@H]5[C@]4(C)[C@H]3CC[C@@]21C`, the compound was classed as inactive.
On to `CCCCC(CC)CO` (stereo unspecified), for which the outcome was inactive.
The same measure, in the same setting: as for `COc1ccc(OC(F)(F)F)cc1CN[C@H]1CCCN[C@H]1c1ccccc1`, the entry is “inactive”.
Same read-out and setting: the value for `CCc1nc(N)nc(N)c1-c1ccc(Cl)cc1` was “inactive”.
In the case of `O=C1CCCCC1`, the compound was called inactive.
Still for that read-out and setting: the value for `O=C(O)CN(CC(=O)O)CC(=O)O` was “inactive”; that for `CC(=O)OC1CC(C)OC(C)O1` (stereo unspecified) was “inactive”.
As for `COC(=O)[C@H]1[C@H]2C[C@@H]3c4[nH]c5cc(OC)ccc5c4CCN3C[C@H]2C[C@@H](OC(=O)c2cc(OC)c(OC)c(OC)c2)[C@@H]1OC`, the call was inactive.
Take `CCCC[C@H]1CN(CC2CCOCC2)C(=O)OC12CCN(C1(C)CCN(C(=O)c3c(C)ncnc3C)CC1)CC2`: the result was inactive.

Another assay has as its target human Retinoid X Receptor beta (RXRb), RXRB (gene 6257) (UniProt P28702). Description: ATG_RXRb_TRANS: Attagene TRANS-FACTORIAL HepG2 Assay for human Retinoid X Receptor beta (RXRb) (AID 2283013). An outline of the steps: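 Transfect HepG2 with GAL4-UAS multi-reporter constructs (chimeric NR-Gal4, TRANS format); dose compound 24 h; isolate RNA, RT-PCR, FAM primer extension, HpaI digest; quantify by capillary electrophoresis; positive direction vs DMSO.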
With `CN(C)C(=O)NC1(c2ccccc2)CCN(CCC[C@]2(c3ccc(Cl)c(Cl)c3)CCCN(C(=O)c3ccccc3)C2)CC1`, the AC50 is 4.3 µM (active).
For the compound `CCCCOC(=O)CCCCC(=O)OCCCC`, the compound was called inactive.
`C=CCCCCCCCCCCCC`: the AC50 was 59.1 µM (active).
Turning to `Nc1nc(Cl)nc2c1ncn2[C@H]1C[C@H](O)[C@@H](CO)O1`, the result was inactive.
For `Cc1ccc(C(C)(C)C)c(O)c1`, the AC50 is 23.3 µM (active).
Regarding `Oc1ccccc1O`, the compound was called inactive.
`CCCCC(CC)COC(=O)CCCCCCCC(=O)OCC(CC)CCCC` (stereo unspecified): the compound was classed as inactive.
For the compound `CC(=O)[C@@]1(O)CC[C@H]2[C@@H]3CCC4=CC(=O)CC[C@]4(C)[C@H]3CC[C@@]21C`, the outcome was inactive.
Consider `CCCCCCCCCCCCCCOS(=O)(=O)O`, for which the result was inactive.
The same measure, in the same setting: the value for `O=C(O)c1cccnc1` was “inactive”; that for `Nc1nc(=S)c2[nH]cnc2[nH]1` was “inactive”.
Same read-out and setting: the value for `CCN(CC)CCOc1ccc(C(=C(Cl)c2ccccc2)c2ccccc2)cc1` was “inactive”.
On to `CCCCc1nc2cccnc2n1Cc1ccc(-c2ccccc2-c2nnn[nH]2)cc1`, for which the result was inactive.
For the compound `CC(C)c1cccc(C(C)C)c1`, the AC50 was 100 µM (active).
As for `O=C1O[C@H]([C@H](O)CO)C(O)=C1O`, the compound was called inactive.
Turning to `O=[Si]=O`, the result was inactive.
`CC(=O)O`: the outcome was inactive.
Consider `CS(=O)(=O)c1ccc([C@@H](C[C@H]2CCC(=O)C2)C(=O)Nc2cnccn2)cc1Cl`, for which the result was inactive.
In the case of `CC(C)(O)c1ccc(CNC(=O)c2cccnc2Oc2ccc(F)cc2)cc1`, the compound was called inactive.
On to `O=NO`, for which the result was inactive.
On the same count and under the same terms, as for `CC(=O)O[C@]1(C(C)=O)CC[C@H]2[C@@H]3C=C(Cl)C4=CC(=O)[C@@H]5C[C@@H]5[C@]4(C)[C@H]3CC[C@@]21C`, the entry is “inactive”; as for `CCCCC(CC)CO` (stereo unspecified), “inactive”; as for `COc1ccc(OC(F)(F)F)cc1CN[C@H]1CCCN[C@H]1c1ccccc1`, “inactive”.
Same read-out and setting: as for `CCc1nc(N)nc(N)c1-c1ccc(Cl)cc1`, the entry is “inactive”; as for `O=C1CCCCC1`, “inactive”; as for `O=C(O)CN(CC(=O)O)CC(=O)O`, “inactive”.
Same read-out and setting: the value for `CC(=O)OC1CC(C)OC(C)O1` (stereo unspecified) was “inactive”; that for `COC(=O)[C@H]1[C@H]2C[C@@H]3c4[nH]c5cc(OC)ccc5c4CCN3C[C@H]2C[C@@H](OC(=O)c2cc(OC)c(OC)c(OC)c2)[C@@H]1OC` was “inactive”.
For `CCCC[C@H]1CN(CC2CCOCC2)C(=O)OC12CCN(C1(C)CCN(C(=O)c3c(C)ncnc3C)CC1)CC2`, the outcome was inactive.

A further assay concerns the target human Thyroid Receptor alpha (THRa1), THRA (gene 7067) (UniProt P10827). Description: ATG_THRa1_TRANS: Attagene TRANS-FACTORIAL HepG2 Assay for human Thyroid Receptor alpha (THRa1) (AID 2283014). The method in brief:
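HepG2 cells transiently transfected with multiplexed GAL4-UAS reporter units for exogenous chimeric THRa1-Gal4; reporter mRNA measured 24 h after dosing by RT-PCR, 6-FAM labelling, HpaI digestion and capillary electrophoresis. Gain-of-signal fitted versus DMSO baseline.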
Turning to `CN(C)C(=O)NC1(c2ccccc2)CCN(CCC[C@]2(c3ccc(Cl)c(Cl)c3)CCCN(C(=O)c3ccccc3)C2)CC1`, the outcome was inactive.
As for `CCCCOC(=O)CCCCC(=O)OCCCC`, the outcome was inactive.
The same measure, in the same setting: as for `O=C(O)c1cccnc1`, the entry is “inactive”.
Take `Nc1nc(=S)c2[nH]cnc2[nH]1`: the compound was called inactive.
In the case of `CCN(CC)CCOc1ccc(C(=C(Cl)c2ccccc2)c2ccccc2)cc1`, the result was inactive.
On to `CCCCc1nc2cccnc2n1Cc1ccc(-c2ccccc2-c2nnn[nH]2)cc1`, for which the AC50 was 21.4 µM (active).
`O=C1O[C@H]([C@H](O)CO)C(O)=C1O`: the compound was called inactive.
In the case of `O=[Si]=O`, the result was inactive.
As for `CC(=O)O`, the call was inactive.
As to `CC(C)(O)c1ccc(CNC(=O)c2cccnc2Oc2ccc(F)cc2)cc1`, the call was inactive.
Turning to `CC(=O)O[C@]1(C(C)=O)CC[C@H]2[C@@H]3C=C(Cl)C4=CC(=O)[C@@H]5C[C@@H]5[C@]4(C)[C@H]3CC[C@@]21C`, the result was inactive.
On to `O=C1CCCCC1`, for which the AC50 is 48.4 µM (active).
For `COC(=O)[C@H]1[C@H]2C[C@@H]3c4[nH]c5cc(OC)ccc5c4CCN3C[C@H]2C[C@@H](OC(=O)c2cc(OC)c(OC)c(OC)c2)[C@@H]1OC`, the outcome was inactive.
